This is a sample that favours compounds with a hit; in the whole collection about 4.1% have one here.
MIN6 prolif = induces beta-cell replication in MIN6 cells; MIN6 cells proliferation, ATPlite luminescence, 48 h; cells starved in 0.2% serum; 100% = growth in 10% serum; proliferation, % at 10 µM; actives 0.29% (n = 330,000); AID 2380;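 active means compounds whose signal lies at least 3.5 SD above the mean of all wells on their plate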
NR3A LBD binder = NR3A (human) ligand-binding domain modulation | NR3A LBD differential scanning fluorimetry, Tm shift; 0% = protein alone, 100% = glycine-bound protein | Tm shift relative to glycine control, % at 25 µM | actives 2.5% (n = 340,000) | AID 1259313;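 active means melting temperature shift of at least 10% of the positive control shift, at one fixed dose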
FAS-TE inh = FAS thioesterase (human) inhibition | recombinant FAS-TE, OMFH fluorogenic substrate, fluorescence endpoint | inhibition, % at 15 µM | actives 0.67% (n = 360,000);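 active means compounds whose normalised, plate-corrected inhibition of enzyme fluorescence in the single-dose primary screen is 50% or more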
p-CIP stab down = lowers stability of the mouse p/CIP coactivator protein | Q05BA5 | F442A p/CIP-EGFP cells, EGFP fluorescence, 16 h | decrease of EGFP signal, % at 10 µM | actives 0.01% (n = 290,000);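 active means EGFP signal decrease of at least 30% at 10 µM or well 3 SD below plate mean, unless failing retest; inactive means the rest, including hits failing retest or dose response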
MPTP inh = blocks calcium-induced mitochondrial swelling; inhibition, % at 10 µM; AID 602449; actives 1.4% (n = 360,000); isolated mouse mitochondria, Ca2+ swelling absorbance, 30 min;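 active means inhibition of 50% or more, scaled per plate between neutral and stimulator controls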
Numbers stand for hits; n = inactive; x = no result shown.

SMILES	MIN6 prolif	NR3A LBD binder	FAS-TE inh	p-CIP stab down	MPTP inh
CC1CCN(S(=O)(=O)c2ccc3c(c2)C(Cl)(Cl)C(=O)N3)CC1	x	x	n	x	n
O=C(Cc1ccc2c(c1)OCCO2)c1c(O)cc(O)cc1O	n	n	n	n	n
C=CCC[C@H](Cc1ccc(F)cc1)C(=O)OC[C@H](Cc1c[nH]c2ccccc12)NC(=O)[C@@H](CC=C)CC(=O)N[C@@H](CO)Cc1ccccc1	n	n	n	x	n
O=C(COc1ccccc1)Nc1ccc2c(c1)Cc1cc(NC(=O)COc3ccccc3)ccc1-2	n	23	n	n	n
O=C(N/N=C/c1c[nH]c2ccccc12)C1CC1(c1ccccc1)c1ccccc1 (stereo unspecified)	n	13	n	n	n
O=C(CC(Nc1ccccc1)C(=O)O)c1ccccc1 (stereo unspecified)	n	36	n	n	n
C/C(=N\NC(=O)COc1ccccc1)c1ccc(O)cc1	n	13	n	n	n
CCOC(Cn1c(SCc2cc(C(C)=O)ccc2OC)nc2ccccc2c1=O)OCC	n	13	n	n	n
Clc1ccc(/C=N\Nc2ccccc2)cc1	n	10.5	n	n	n
CCOC(=O)C1(C)CCN1C(=O)c1cccc(Cl)c1 (stereo unspecified)	x	x	n	x	n
CCCc1c(C(=O)N/N=C/c2ccc(OCc3ccc(F)cc3)cc2)nnn1-c1nonc1N	x	x	n	x	n
CC1(C(=O)Nc2ccc3ccccc3c2)CCC(=O)N1CCCn1ccnc1 (stereo unspecified)	x	x	n	x	n
O=C(NC(=S)Nc1ccccc1Br)C1CCC1	n	n	n	n	n
O=C(NC(Cc1c[nH]c2ccccc12)C(=O)O)/C(=C/c1ccc(F)cc1)NC(=O)c1ccccc1 (stereo unspecified)	n	n	n	n	n
S=c1[nH]c2cc3ccccc3cc2[nH]1	n	26	n	n	n
Cc1cc2c(cc1C)-n1nnnc1C(N1CCN(C(=O)OCc3ccccc3)CC1)C(=O)N2 (stereo unspecified)	x	x	x	x	n
Cc1cccc(NC(=O)c2cc3c([nH]c4ccccc43)c(C)n2)c1C	n	14	n	n	n
Cc1c(C(=O)N/N=C/c2ccc(O)c(Br)c2)sc(N)c1C#N	x	14	n	n	n
CCCCN(C)c1c(C)nc2ccc(C(=O)NCCCn3ccnc3)cn12	x	x	n	x	n
CC1(C(=O)NS(=O)(=O)c2cccc(C#N)c2)CCN1C(=O)C1(c2ccccc2)CC1 (stereo unspecified)	x	x	n	x	n
CN(C)CCCSc1nc2ccccc2s1	n	n	n	n	n
O=C(O)COc1ccc2nsnc2c1Cl	n	n	n	n	n
CS(=O)(=O)N1N=C(c2cccs2)CC1c1ccccc1O (stereo unspecified)	n	n	n	n	n
Cc1cc(=O)c2ccccc2n1CC(=O)NCc1ccccc1	n	n	n	n	n
O=C(Nc1ccc(-c2nc3ccccc3[nH]2)cc1)c1ccc2c(c1)OCO2	n	30.2	n	n	n
SMILES	MIN6 prolif	NR3A LBD binder	FAS-TE inh	p-CIP stab down	MPTP inh
Cc1cc2nc(CO)[nH]c2cc1C	n	15	n	n	n
O=C(CNC(=O)c1ccccc1O)N/N=C/c1cc(Br)ccc1OC(=O)/C=C/c1ccco1	n	13	x	n	x
CC(C)(C)NC(=O)C(c1cc2ccccc2o1)n1c(=O)c(-c2cc3ccccc3[nH]2)nc2ccccc21 (stereo unspecified)	x	x	x	x	n
CC1(C)Cc2nc(NCCCO)c(C#N)cc2CO1	n	15.8	n	n	n
COc1ccc(Br)cc1CNC(C)c1ccccc1 (stereo unspecified)	n	21	n	n	n
CCOc1cccc(C(=O)Nc2ccc(NC(=O)c3ccccc3)c(C)c2)c1	n	n	n	n	n
O=C(N/N=C/c1c[nH]c2ccccc12)c1cc(-c2ccc(-c3ccccc3)cc2)n[nH]1	n	20	n	n	n
CCOc1ccccc1-c1ccc(C(=O)NCc2ccc(Cl)cc2)o1	x	x	n	x	n
CCOC(=O)c1ccc(Nc2cc(C)nc(-c3ccccc3)n2)cc1	n	10	n	n	n
O=C(OCCC12CC3CC(CC(C3)C1)C2)c1ccc(NCc2cc(O)ccc2O)cc1	x	27	n	x	n
CC1(C(=O)Nc2ccc3c(c2)OCCO3)CCN1C(=O)C1(c2ccc(Cl)cc2)CC1 (stereo unspecified)	x	x	n	x	n

Assay outcomes as filed in PubChem.
